Source: PubChem (The Scripps Research Institute Molecular Screening Center)
Fam108B counter: mouse Fam108B serine hydrolase inhibitors, primary screen, counter-screen for RBBP9 inhibitor project, biochemical, fluorescence polarization; AID 1947, 2009; inhibition, % at 9.51 µM; recombinant Fam108B, FP-Rh probe fluorescence polarization; 0.33% of 300,000 active;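 active = inhibition above the screen mean inhibition plus 3 SD, computed separately per campaign, cut at about 18% in these data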;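 note: inhibitors lower polarization as less probe binds the enzyme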
PREPL inh: PREPL enzyme inhibitors, primary screen, biochemical, fluorescence polarization | recombinant PREPL, fluorescence polarization activity-based probe | 0.68% of 320,000 active | inhibition, % at 5.96 µM | Prolyl endopeptidase-like (Homo sapiens), Q4J6C6; in the data active = inhibition above about 43%;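 note: 0% = enzyme with DMSO and 100% = wells lacking enzyme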
PME-1 inh: PME-1 inhibitors via competitive probe labeling, primary screen, biochemical, fluorescence polarization, FP-Rh probe, HTS | recombinant PME-1 | 0.53% of 320,000 active | inhibition, % at 5.9 µM | AID 2130, 2009 | Protein phosphatase methylesterase 1 (Homo sapiens), Q9Y570;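 active = inhibition above the campaign mean of all compounds plus 3 SD, cut at about 26% in these data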;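 note: competitive labeling of PME-1 active site by serine hydrolase directed probe; 0% = PME-1 with DMSO and 100% = wells lacking PME-1 enzyme; inhibitors block probe labeling so polarization falls and inhibition rises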
GSTO1 counter: inhibitors of recombinant GSTO1, primary screen, counter-screen for RBBP9 inhibitor project, biochemical, fluorescence polarization. inhibition, % at 5.96 µM. 1.1% of 300,000 active. Glutathione S-transferase omega-1 (Homo sapiens), P78417. activity-based probe fluorescence polarization. AID 1974, 2009;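 active = inhibition above the campaign mean inhibition plus 3 SD, cut at about 35% in these data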;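 note: 0% = GSTO1-1 with DMSO and 100% = wells lacking GSTO1-1 enzyme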
LYPLA1 counter: LYPLA1 inhibitors, primary screen, counter-screen for PME1 inhibitor project, biochemical, fluorescence polarization, FP-Rh probe ABPP; Acyl-protein thioesterase 1 (Homo sapiens), O75608; recombinant LYPLA1; inhibition, % at 5.9 µM; 0.16% of 320,000 active; AID 2174, 2009;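 active = inhibition above the mean of all tested compounds plus 3 SD, set per campaign, cut at about 14% in these data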;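 note: inhibitors block serine hydrolase probe labeling of LYPLA1 so polarization falls; 0% = enzyme with DMSO and 100% = wells lacking LYPLA1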
Target sequence (O75608 whole entry, looked up): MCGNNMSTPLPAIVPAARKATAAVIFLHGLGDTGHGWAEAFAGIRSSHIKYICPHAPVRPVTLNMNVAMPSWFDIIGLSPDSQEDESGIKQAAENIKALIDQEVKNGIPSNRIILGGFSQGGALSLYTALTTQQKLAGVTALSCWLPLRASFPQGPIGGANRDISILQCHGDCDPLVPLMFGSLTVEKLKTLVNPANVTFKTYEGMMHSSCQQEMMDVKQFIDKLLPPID
LYPLA2 inh: LYPLA2 inhibitors, primary screen, counter-screen for PME1 inhibitor project, biochemical, fluorescence polarization, FP-Rh probe ABPP. Acyl-protein thioesterase 2 (Homo sapiens), O95372. recombinant LYPLA2. inhibition, % at 5.9 µM. 0.38% of 320,000 active. AID 2177, 2009;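 active = inhibition above the screen-wide mean plus 3 SD, limit set per campaign, cut at about 26% in these data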;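 note: 0% = LYPLA2 with DMSO and 100% = wells lacking LYPLA2 enzyme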
Target sequence (O95372 whole entry, looked up): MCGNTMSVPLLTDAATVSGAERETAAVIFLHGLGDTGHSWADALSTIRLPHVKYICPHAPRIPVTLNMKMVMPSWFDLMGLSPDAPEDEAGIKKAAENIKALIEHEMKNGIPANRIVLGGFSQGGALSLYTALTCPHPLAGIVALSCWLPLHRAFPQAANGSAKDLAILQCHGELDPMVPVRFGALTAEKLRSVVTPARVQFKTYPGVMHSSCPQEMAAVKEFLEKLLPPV
Numbers without * were called inactive; x = no result given. The list is not random: actives were taken first. Their share in the collection is about 1.9%.

SMILES | Fam108B counter | PREPL inh | PME-1 inh | GSTO1 counter | LYPLA1 counter | LYPLA2 inh
O=C(NC1CCCCC1)C(c1c(F)cccc1Cl)N(C(=O)c1csnn1)C1CC1 (stereo not given) | -2 | 8 | -6 | -1 | 3 | 1
N#Cc1cc2ccccc2nc1SCC(=O)Nc1ccccc1N1CCOCC1 | -8 | 5 | 30* | 5 | -2 | -4
O=C(N/N=C/c1c[nH]c2ccccc12)c1sc2ccccc2c1Cl | 14 | 36 | 33* | -25 | -8 | 0
NC(=O)CC(NC(=O)c1cccc(Br)c1)c1ccc(N2CCN(c3ccccn3)CC2)c([N+](=O)[O-])c1 (stereo not given) | 0 | 5 | 7 | -4 | -4 | 23
CCc1nc(SCC(=O)Nc2nnc(CC)s2)c2c(C)c(C)sc2n1 | -4 | 13 | 0 | 35* | 2 | -6
Cc1cc(NC(=O)c2ccc3c(c2)C(=O)N(C2CCCCC2)C3=O)no1 | -9 | -16 | -3 | -4 | -1 | 1
CCOC(=O)C(C)(C)N(Cc1ccc(C)cc1)S(=O)(=O)c1ccc(Cl)c([N+](=O)[O-])c1 | -2 | -4 | -5 | 62* | -3 | 2
CC(=O)N(c1ccc(Cl)cc1)c1cn(C(C)=O)c2ccccc12 | 3 | 0 | 1 | -2 | -4 | -3
O=C(COC(=O)c1ccccn1)c1ccc([N+](=O)[O-])cc1 | 5 | 8 | 7 | 7 | 3 | 9
CC(=O)Nc1ccccc1-c1ccc(C)o1 | -1 | -5 | -3 | 6 | -2 | 4
CC1(OC(=O)c2ccc(Cl)nc2)C(=O)C=C2C=C(C3CC3)OC=C2C1=O (stereo not given) | 20* | 1 | 25 | 24 | 21* | 21
Cc1noc(C)c1C(=O)Nc1ccc(-c2nnc3n2CCCCC3)cc1 | x | 6 | 2 | x | 8 | 1
O=C(O)Cn1cc(/C=c2/sc3nc4ccccc4n3c2=O)c2ccccc21 | 9 | 19 | 31* | -15 | -1 | -3
COC(=O)c1cc(C(=O)N2CCN(C(=O)c3ccco3)CC2)cc([N+](=O)[O-])c1 | -1 | 6 | 4 | 9 | -1 | 8
c1ccc(Nc2cccc3c(Nc4ccccc4)cccc23)cc1 | 9 | 8 | 6 | -5 | -2 | 0
CC(C)N1CCc2c(sc(N)c2C#N)C1 | -7 | 50* | -11 | -3 | -6 | -7
COC(=O)N1C(=O)[C@](c2ccc(OC)cc2)(C(C)C)N1C(=O)OC | 0 | 7 | 49* | -8 | 3 | 5
CC1=NC(=O)C(N=Nc2cccc(O)c2)N1c1ccccc1 (stereo not given) | 4 | 4 | 30* | -4 | -5 | -4
CC(=O)Nc1ccc(N(C(=O)Cn2nnc3ccccc32)C(C(=O)NC2CCCC2)c2ccc(O)c(O)c2)cc1 (stereo not given) | -4 | 2 | -6 | 43* | -4 | 1
Cc1c(C(=O)O)oc2ccc(S(=O)(=O)NCCC3=CCCCC3)cc12 | -1 | -2 | 5 | 37* | -2 | -2
C=CCn1c(O)c(N=Nc2ccccc2O)c2ccccc21 | x | 32 | 34* | x | -3 | 8
Cc1ccc(S(=O)(=O)N(C)c2ccc(C(=O)NCC(c3ccco3)N(C)C)cc2)cc1 (stereo not given) | x | 2 | -7 | x | -1 | 4
c1ccc(Cn2nnc3ccccc32)cc1 | 1 | -6 | -3 | 7 | -1 | -5
NS(=O)(=O)c1ccc(CCNC(=O)COC(=O)/C=C/c2cc(Br)ccc2F)cc1 | x | 3 | x | x | x | x
COCCn1c(C)cc(/C=N/NC(=O)c2cc3ccccc3cc2O)c1C | x | 20 | 9 | x | -13 | 4
SMILES | Fam108B counter | PREPL inh | PME-1 inh | GSTO1 counter | LYPLA1 counter | LYPLA2 inh
O=C(CSc1nncc(=O)[nH]1)Nc1cccc([N+](=O)[O-])c1 | 5 | 22 | 0 | 35* | -4 | 10
O=C(COc1ccc(Br)cc1)NCC1COc2ccccc2O1 (stereo not given) | x | -27 | 4 | x | 2 | 6
COc1ccc(CC(=O)NCC2CCCN(Cc3cc(OC)cc(OC)c3)C2)cc1 (stereo not given) | 1 | 2 | 2 | -1 | -1 | 2
CCCCn1c(SCC(N)=O)nc2c(sc3ccccc32)c1=O | -3 | -3 | -2 | 50* | -5 | -7
c1ccc2c(c1)nc1n2CCN1CCN1CCCC1 | 1 | -4 | 0 | -2 | -3 | -1
Cc1ccc(Nc2c([N+](=O)[O-])ccc3c2=NC2(CCCCC2)N=3)cc1 | 16 | 8 | 31* | 22 | 1 | 14
Cc1cc(C(=O)O)ccc1-n1c(C)cc(C=C2C(=O)c3ccccc3C2=O)c1C | -2 | 5 | 2 | -135 | 1 | -4
CCOc1cc(/C=N/NC(=O)c2cccc([N+](=O)[O-])c2)ccc1OS(=O)(=O)c1ccccc1 | 9 | 2 | 41* | -48 | -17 | -4
CCOc1ccccc1N1CCN(CC(=O)Nc2ccccc2C(=O)NC2CC2)CC1 | x | -2 | -1 | x | -10 | -3
Cc1cc(O)c(NC(=S)NC(=O)c2ccc(-c3ccc(Cl)cc3)o2)cc1C | 1 | 3 | 39* | -17 | -8 | -11
Cc1[nH]c2ccccc2c1C(C#N)(C#N)C1C(=O)c2ccccc2C1=O | 12 | 23 | 1 | 73* | -1 | 10
CCOc1cc(/C=C2\C(=O)N(CCC#N)N=C2C)ccc1OCC(N)=O | -1 | 25 | -2 | 54* | 8 | 3
Cc1ccc(C(C)C)c(OCc2ccc(C(=O)N/N=C/c3ccc(C(=O)O)cc3)cc2)c1 | -46 | -4 | -14 | -54 | -22 | -19
CCOC(=O)[C@H]1[C@H]2COc3ccc(C)cc3[C@@H]2N2C(=O)c3cc(C)ccc3NC(=O)[C@@]12C | x | 20 | x | x | x | x
COc1cc2c(C#N)c(N3CCOCC3)nc(N)c2c(N)n1 | -5 | 13 | 8 | 7 | 3 | 9
